# Reference: PubChem BioAssay (NCATS)
# Values without a mark were called inactive. Records with an inconclusive call do not appear. A call without a number means that no potency is given here. Activity calls are given as the source filed them. Unless noted, calls follow the shape of the full dose curve.
# Columns and labels:
# [1] = Primary qHTS for inhibitors of SARS-S pseudo-typed particle cell entry (AID 1479145); settings: outcome: dose series up to 57.1 µM unless noted; also: nearly all actives have a fitted effect of over 45% in size; also: potency is read from the fitted curve at half-maximal effect
# [2] = Primary qHTS for Huh7 cytotoxicity: counterscreen for inhibitors of MERS-S pseudotyped particle cell entry (AID 1479147); settings: outcome: dose series up to 57.1 µM unless noted; also: potency is read from the fitted curve at half-maximal effect
# [3] = VSVG counterscreen qHTS to identify inhibitors of SARS-CoV-2 cell entry (AID 1645847); also: potency is read from the fitted curve at half-maximal effect; nearly all actives have a fitted effect of over 65% in size
# Procedure, shortened: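 Counterscreen using VSV-G (not spike) pseudotyped MLV particles on ACE2-expressing Expi293F cells after 1 h compound preincubation; infection ran 48 h at 37 °C. Data normalized to VSV-G PP and bald-PP wells.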
# [4] = molecular target: Nuclear receptor subfamily 1 group I member 3 (Homo sapiens) (UniProt Q14994); assay: Primary qHTS for antagonist of constitutive androstane receptor (CAR) against the NCATS DSHEA and TCM libraries (AID 1794836; active = well fitted curve in the direction sought with a large enough effect; an effect the other way counts as inactive or inconclusive;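 also: HepG2 cells stably expressing hCAR with CYP2B6 luciferase reporter stimulated by CITCO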)
# Procedure, shortened: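 HepG2-CYP2B6-hCAR cells, attached 5 h, given compounds plus CITCO agonist […], incubated 24 h at 37 C. Luciferase luminescence read, multiplexed with CellTiter-Fluor viability (Ex/Em 405/540 nm).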
# [5] = KB-8-5-11 P-gp reporter qHTS against the NCATS DSHEA and TCM libraries (AID 1919977; active = well fitted curve in the direction sought with a large enough effect; an effect the other way counts as inactive or inconclusive)
# Procedure, shortened: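 Cells were seeded, allowed ~4 h to attach, dosed by pin tool (substance titrations), incubated ~72 h at 37C, then lysed with CellTiter-Glo for 30 min at room temperature before luminescence reading.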
# [6] = Primary qHTS for Vero E6 cytotoxicity: counterscreen for inhibitors of SARS-S pseudo-typed particle cell entry (AID 1479150); settings: outcome: dose series up to 57.1 µM unless noted
# [7] = Confirmatory qHTS to identify inhibitors of SARS-CoV-2 cell entry (AID 1645844); also: potency is read from the fitted curve at half-maximal effect; nearly all actives have a fitted effect of over 45% in size
# Procedure, shortened: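 HEK293-ACE2, overnight seeding; cpd 1 h, 37C/5% CO2; + SARS-CoV-2-S MLV PP (Wuhan-Hu-1, ΔC19); 48 h; Bright-Glo luminescence. Data normalised to S PP and bald PP wells.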
# [8] = Primary qHTS to identify inhibitors of SARS-CoV-2 cell entry (AID 1645846); settings: SARS-CoV-2 pseudovirus cell entry assay, luminescence; activity change, negative = inhibition: at 57.1 µM (top of the series) unless noted; also: potency is read from the fitted curve at half-maximal effect; nearly all actives have a fitted effect of over 45% in size
# Procedure, shortened: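 Data are normalized to wells receiving SARS-CoV-2-S pseudoparticles and those given bald particles. Entry signal was luciferase luminescence in stable hACE2 Expi293F cells, 48 hr post-infection, after 1 hr compound pretreatment.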
# [9] = qHTS Assay for Identification of Small Molecule Agonists for Hypoxia Response Element Signaling Pathway (AID 914; active = well fitted activation curve with a large enough effect in the signal ratio, with a control signal flat, not every such curve was filed as active; the % refers to the signal ratio; also: potency is read from the fitted curve at half-maximal effect); settings: ME-180 (cervical carcinoma) HRE-bla reporter, beta-lactamase ratio, CoCl2, 17 h; activation: hits give high values
# Procedure, shortened: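 Positive modulation of EC50 CoCl2-induced hypoxia response element signaling is measured in ME-180 cells with a beta-lactamase reporter. Compounds are titrated, incubation runs 17 hours, and %Activity derives from the blue/green ratio.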
# [10] = qHTS Assay for Identifying Gametocytocidal Compounds (AID 743244; active = well fitted curve in the direction sought with a large enough effect; an effect the other way counts as inactive or inconclusive; also: potency is read from the fitted curve at half-maximal effect); settings: P. falciparum 3D7 stage III-V gametocytes, alamarBlue, 72 h
# Procedure, shortened: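 P. falciparum 3D7 stage III–V gametocytes (20,000 cells/well) were exposed to compounds for 72 h at 37 °C, 5% CO2. AlamarBlue was then added for 24 h; decreased resorufin fluorescence (Ex 525/Em 598 nm) indicated loss of viability.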
# [11] = Primary qHTS for inhibitors of MERS-S pseudo-typed particle cell entry (AID 1479149); settings: outcome: dose series up to 57.1 µM unless noted; also: potency is read from the fitted curve at half-maximal effect; nearly all actives have a fitted effect of over 60% in size
# [12] = Confirmatory qHTS for VERO E6 Cytotoxicity Assay: Counterscreen for SARS-CoV-2 CPE Assay (AID 1508605); also: nearly all actives have a fitted effect of over 60% in size
# [13] = Confirmatory qHTS for activators (rescue) of SARS-CoV-2 Cytopathic Effect (CPE) (AID 1508606); also: potency is read from the fitted curve at half-maximal effect; nearly all actives have a fitted effect of over 70% in size
# [14] = Cytotoxicity counterscreen for inhibitors of SARS-CoV-2 cell entry (AID 1645845); settings: outcome: dose series up to 57.1 µM unless noted; also: nearly all actives have a fitted effect of over 50% in size
# Procedure, shortened: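 Counterscreen run in the same HEK293-ACE2 line as the pseudotyped-particle entry assay, without particles. Viability after 48 h at 37 C was read as ATP luminescence, scaled between cell-containing and cell-free wells.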
# [15] = molecular target: Cytochrome P450 3A4 (Homo sapiens) (UniProt P08684); assay: qHTS Assay for Inhibitors and Substrates of Cytochrome P450 3A4 (AID 884; active = well fitted curve in the direction sought with a large enough effect; an effect the other way counts as inactive or inconclusive; also: nearly all actives have a fitted effect of over 50% in size)
# Procedure, shortened: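 Luminescent readout of luciferin produced by CYP3A4 (20 nM) dealkylation of Luciferin-PPXE, 25 uM (its KM). NADPH-driven reaction ran 60 min at RT after 10 min compound preincubation; data scaled to 57 uM ketoconazole as 100% inhibition.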
# [16] = Confirmation and Secondary Assay for Modulators of Hemoglobin Beta Chain Splicing at IVS2 654 locus (AID 910; active = well fitted curve in the direction sought with a large enough effect; an effect the other way counts as inactive or inconclusive;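 also: HeLa cells stably carrying EGFP split by mutant beta-globin IVS2-654 intron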)
# Procedure, shortened: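 HeLa cells stably expressing EGFP interrupted by β-globin IVS2-654 intron, seeded overnight in Opti-MEM/2% FCS, then treated 2 days at 37 °C. Restored splicing read as total peak GFP intensity per well by laser scanning cytometry (488 nm excitation, 500–520 nm emission); 500 nM antisense PNA as control.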
# [17] = molecular target: Glutathione peroxidase 1 (Homo sapiens) (UniProt P07203); assay: Primary qHTS Assay for Inhibitors of Recombinant Selenoprotein Glutathione Peroxidase 1 (GPX1) (AID 1845191; active = well fitted curve in the direction sought with a large enough effect; an effect the other way counts as inactive or inconclusive; also: nearly all actives have a fitted effect of over 65% in size)
# Procedure, shortened: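 GR-coupled readout: NADPH consumption tracked by fluorescence, ex 340/em 450 nm, at t=0 and after 15 min at RT. Final mix 10 nM GPX1, 1 mM GSH, 0.5 mM CHP, 0.5 mM NADPH, 100 nM GR, 0.01% BSA, following 30 min enzyme–compound preincubation.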
# Chain of Glutathione peroxidase 1 (Homo sapiens) (P07203 whole entry, looked up): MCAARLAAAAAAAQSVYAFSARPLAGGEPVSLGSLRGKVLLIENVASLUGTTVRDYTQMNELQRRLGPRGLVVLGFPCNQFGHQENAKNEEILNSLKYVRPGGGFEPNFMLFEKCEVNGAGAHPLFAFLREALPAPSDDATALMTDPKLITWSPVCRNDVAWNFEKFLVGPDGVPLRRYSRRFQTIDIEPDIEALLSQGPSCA
# Chain of Cytochrome P450 3A4 (Homo sapiens) (P08684 whole entry, looked up): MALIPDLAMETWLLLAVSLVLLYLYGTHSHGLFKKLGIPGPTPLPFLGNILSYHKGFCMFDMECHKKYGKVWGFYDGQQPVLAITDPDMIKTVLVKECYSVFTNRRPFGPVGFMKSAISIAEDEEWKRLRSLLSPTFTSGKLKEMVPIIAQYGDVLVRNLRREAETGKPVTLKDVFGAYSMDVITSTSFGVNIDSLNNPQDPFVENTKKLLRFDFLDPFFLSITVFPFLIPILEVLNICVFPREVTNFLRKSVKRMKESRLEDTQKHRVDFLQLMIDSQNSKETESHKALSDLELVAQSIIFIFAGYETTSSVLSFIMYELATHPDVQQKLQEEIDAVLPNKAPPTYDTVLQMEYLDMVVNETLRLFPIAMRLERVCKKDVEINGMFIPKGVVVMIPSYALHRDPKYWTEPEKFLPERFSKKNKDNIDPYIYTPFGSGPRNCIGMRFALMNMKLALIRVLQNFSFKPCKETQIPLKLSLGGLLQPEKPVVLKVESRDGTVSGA
# Chain of Nuclear receptor subfamily 1 group I member 3 (Homo sapiens) (Q14994 whole entry, looked up): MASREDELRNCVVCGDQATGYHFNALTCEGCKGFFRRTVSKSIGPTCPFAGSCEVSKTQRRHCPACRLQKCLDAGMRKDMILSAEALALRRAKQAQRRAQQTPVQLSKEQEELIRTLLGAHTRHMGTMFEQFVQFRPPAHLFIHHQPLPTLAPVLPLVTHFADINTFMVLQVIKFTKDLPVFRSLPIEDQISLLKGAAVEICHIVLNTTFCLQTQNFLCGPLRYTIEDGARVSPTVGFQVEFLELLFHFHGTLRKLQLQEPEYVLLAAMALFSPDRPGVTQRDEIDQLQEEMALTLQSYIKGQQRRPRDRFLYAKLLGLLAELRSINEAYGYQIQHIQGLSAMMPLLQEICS
smiles,measurement,setting,value
C=C1CC[C@H](O)C/C1=C\C=C1/CCC[C@]2(C)[C@@H]([C@H](C)CCCC(C)C)CC[C@@H]12,Potency,[1],inactive
same,Potency,[2],inactive
same,Potency,[3],24.1 µM (active)
same,Potency,[4],inactive
same,Potency,[5],inactive
CC(C)OC(=O)CCC/C=C\C[C@@H]1[C@@H](/C=C/[C@@H](O)COc2cccc(C(F)(F)F)c2)[C@H](O)C[C@@H]1O,Potency,[1],inactive
same,Potency,[2],inactive
same,Potency,[6],inactive
same,Potency,[7],21.5 µM (active)
same,Potency,[8],14.1 µM (active)
same,Potency,[3],10.8 µM (active)
CCN(CC)Cc1cc(Nc2ccnc3cc(Cl)ccc23)ccc1O,Potency,[9],5.01 µM (active)
same,Potency,[10],11.2 µM (active)
same,Potency,[1],10 µM (active)
same,Potency,[11],14.1 µM (active)
same,Potency,[6],inactive
same,Potency,[12],inactive
same,Potency,[13],5.62 µM (active)
same,Potency,[8],11.2 µM (active)
same,Potency,[3],3.04 µM (active)
CC[C@@]1([C@@H]2O[C@@H]([C@H]3O[C@@](O)(CO)[C@H](C)C[C@@H]3C)C[C@@H]2C)CC[C@H]([C@]2(C)CCC3(C[C@H](O)[C@@H](C)[C@@H]([C@@H](C)[C@@H](OC)[C@H](C)C(=O)O)O3)O2)O1 (stereo partly drawn),Potency,[1],inactive
same,Potency,[11],1.12 µM (active)
same,Potency,[6],inactive
CC(C)(O)CNc1nc(Nc2ccnc(C(F)(F)F)c2)nc(-c2cccc(C(F)(F)F)n2)n1,Potency,[1],inactive
same,Potency,[2],inactive
same,Potency,[6],inactive
same,Potency,[14],inactive
C=C1/C(=C/C=C2\CCC[C@]3(C)[C@@H]([C@H](C)CCCC(O)(C(F)(F)F)C(F)(F)F)CC[C@@H]23)C[C@@H](O)C[C@@H]1O,Potency,[1],inactive
same,Potency,[2],inactive
same,Potency,[6],inactive
C=C(NC(=O)C(=C)NC(=O)c1csc(C2=N[C@H]3c4csc(n4)[C@H]4NC(=O)c5csc(n5)[C@H]([C@@](C)(O)[C@@H](C)O)NC(=O)[C@H]5CSC(=N5)C(=CC)NC(=O)[C@H]([C@@H](C)O)NC(=O)c5csc(n5)[C@]3(CC2)NC(=O)[C@H](C)NC(=O)C(=C)NC(=O)[C@H](C)NC(=O)[C@H](C(C)CC)N[C@@H]2C=Cc3c([C@H](C)O)cc(nc3[C@H]2O)C(=O)O[C@@H]4C)n1)C(N)=O (stereo partly drawn),Potency,[1],inactive
same,Potency,[2],20 µM (active)
same,Potency,[6],inactive
same,Potency,[7],3.41 µM (active)
same,Potency,[3],1.71 µM (active)
CN1C(CC(=O)c2ccccc2)CCCC1CC(O)c1ccccc1 (stereo not drawn),Potency,[1],inactive
same,Potency,[2],inactive
same,Potency,[6],inactive
same,Potency,[14],inactive
same,Potency,[3],3.83 µM (active)
CNC(C)C(O)c1ccccc1 (stereo not drawn),Potency,[15],inactive
same,Potency,[16],inactive
same,Potency,[17],inactive
